Compounds with a hit are over-represented: about 3.9% of the library has one in this group of screens.
MITF act = increases MITF-driven TRPM1 promoter luciferase signal; SK-MEL-5 TRPM1-promoter luciferase, 24 h; % of positive control, neutral wells = 0; activation, % at 12.5 µM; actives 0.75% (n = 300,000); AID 588334;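 active = mean activation of at least 80% with every replicate also reaching 80%; inconclusive = mean reaches 80% but some replicate falls short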;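 also: 0% = neutral control wells and 100% = parthenolide positive control wells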
HSF1 inh = HSF1 inhibition. activity change, negative = inhibition, % at 7.5 µM (by protocol). actives 0.77% (n = 300,000). AID 2098. NIH3T3-HGL HSE-luciferase, MG132-induced, luminescence 8 h; stronger effect = lower value;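 active = more than half of replicate wells show activity change below -50%, luminescence cut by over half; inconclusive = some wells, but at most half, below -50%; inactive = no replicate well below -50%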;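 also: luciferase reports HSF-1 transcriptional activity via heat shock element; 0% = median of DMSO wells and -100% = zero luminescence signal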
Wnt bcat act = activators of Wnt/beta-catenin signaling. actives 1.2% (n = 300,000). Wnt/beta-catenin reporter cell assay, activator, plate reader. activation, % at 9.35 µM; in the data active = activation above about 30%, passing the limit was not always enough; inconclusive = no clear call, values can overlap the other calls;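 also: 0% = neutral control wells and 100% = positive control wells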
HSF-1 act = increases HSF-1 driven luciferase reporter signal. NIH3T3-HGL HSF-1 luciferase reporter, MG132, 8 h; 100% = twice DMSO control signal. activation, % at 9 µM. actives 1.7% (n = 300,000). AID 504408;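 active = mean replicate activation of at least 50% with a set share of replicates each reaching 50%; inconclusive = only one of those two conditions met; inactive = mean below 50% and too few replicates reaching it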;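 also: 0% = median of the neutral control wells and 100% = twice that signal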
esBAF inh = inhibitors of esBAF chromatin remodeling in mouse ES cells. reporter increase, % at 12.5 µM. Bmi1-luciferase knock-in reporter, 24 h; 100% = twice the neutral-well signal. AID 602393. actives 2% (n = 350,000); in the data active = activation above about 40%; inconclusive = no clear call, values can overlap the other calls;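 also: 0% = median of the plate's neutral control wells and 100% = double that signal; a rise in the Bmi1 reporter signal indicates esBAF inhibition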
Starred values were filed as active, the others as inactive; ? = inconclusive; . = not tested or not shown.

SMILES | MITF act | HSF1 inh | Wnt bcat act | HSF-1 act | esBAF inh
c1ccc2sc(Nc3nc4cc5c(cc4s3)OCO5)nc2c1 | 66 | 37 | . | 76* | 69*
O=C(O)c1cccc(S(=O)(=O)Nc2cccc3ccccc23)c1 | -11 | -8 | 2 | -12 | 7
C[C@@H]1CN([C@H](C)CO)C(=O)Cc2cc(NS(=O)(=O)c3ccc(Cl)cc3)ccc2O[C@H]1CN(C)S(=O)(=O)c1ccccc1 | . | . | . | . | 2
O=C(c1ccc(COc2ccccc2[N+](=O)[O-])o1)N1CCCCC1 | 21 | 15 | . | 22 | .
CCOc1ccc(C2=Nc3ccc(Br)cc3C(c3ccc(N4CCOCC4)cc3)=NN2)cc1 | 68 | 17 | 6 | 58* | .
CC(=O)c1ccc(NC(=O)c2cccc(S(=O)(=O)N3CCN(C)CC3)c2)cc1 | 74 | -3 | 6 | 27 | 58*
O=C(NC(=S)Nc1ccc2oc(=O)ccc2c1)c1cc2ccccc2o1 | . | -84* | 10 | -85 | .
CCC1CCCCN1S(=O)(=O)c1ccc(NC(=O)C2CC(=O)N(C(C)(C)C)C2)cc1 (centres undefined) | 48 | . | 33* | . | 30
O=C(NN=Cc1ccc(OC(F)F)cc1)c1ccc(NS(=O)(=O)c2cccs2)cc1 | 30 | . | 51* | . | 30
Clc1cccc(CNc2ccn3nc(-c4ccc(OCc5ccccc5)cc4)cc3n2)c1 | . | . | 1 | . | 17
Cc1nn(C)cc1NC(=O)C[C@@H]1CC[C@H]2[C@H](COc3ccc(NC(=O)Nc4cccc(Cl)c4)cc3C(=O)N2C)O1 | . | . | . | . | -6
Cn1c(=O)c2cn(-c3ccc4c(c3)OCCO4)cc2n(C)c1=O | 34 | -67* | -1 | -73 | 16
CCn1nnc(NC(=O)c2cc3ccccc3o2)n1 | 64 | 15 | . | 9 | 16
COc1ccc(C2=NN(S(C)(=O)=O)C(c3ccc4nccnc4c3)C2)cc1 (centres undefined) | 38 | 39 | 13 | 92* | .
Cc1ccc(N=c2c([N+](=O)[O-])nn(-c3ccc4c(c3)OCCO4)n2O)c(Cl)c1 | . | -63* | . | -69 | .
O=C(Nc1ccccc1F)N1C[C@H]2[C@@H](c3ccccc31)[C@H](CO)N2C(=O)C1CCCC1 | . | . | . | . | 20
O=C(c1nnsc1S(=O)(=O)c1ccc(Cl)cc1)N1CCOCC1 | -72 | -80* | -1 | -81 | .
O=C(c1ccc(Cl)cc1)C(CN1CCCCC1)c1ccccc1 (centres undefined) | -1 | 86 | -10 | 107* | 8
O=C(CN1CCOCC1)NCC[C@H]1CC[C@@H](NC(=O)c2ccccc2F)[C@H](CO)O1 | . | . | . | . | 0
COc1ccc(-c2cnc3c(c2)C(=O)N([C@@H](C)CO)C[C@H](C)[C@H](CN(C)C(=O)C2CCOCC2)O3)cc1 | . | . | . | . | 3
CNC(=O)c1cc2cccc(OC)c2oc1=O | -7 | 0 | . | -9 | -7
CC(=O)Nc1nnc(SCc2ccc(F)cc2)s1 | 47 | 23 | 17 | 19 | 46*
O=C(O)CCSc1nnc(-c2ccc3c(c2)OCO3)o1 | -37 | -52* | . | -60 | -53
O=C(CN1CCCC1)Nc1nnc(-c2cccs2)s1 | -6 | 7 | 2 | 11 | .
CCOC(=O)c1sc(NC(=O)CSc2nncs2)c(C(=O)OCC)c1C | 18 | 39 | 20 | 56* | 9
SMILES | MITF act | HSF1 inh | Wnt bcat act | HSF-1 act | esBAF inh
C[C@H](CO)N1C[C@H](C)[C@@H](CN(C)C(=O)Nc2cccc(F)c2)OCc2cnnn2CCCC1=O | . | . | . | . | 1
COc1ccc(/C=C/c2nc3ccccc3c(=O)o2)cc1 | -7 | -59* | 0 | -66 | -73
Fc1cnc(N2CCN(c3ccccc3)CC2)nc1N1CCN(c2ccccc2)CC1 | 6 | 1 | -2 | -16 | .
CC(=O)Nc1nc2cc3c(cc2s1)OCO3 | . | 11 | 23 | 11 | 57*
c1ccc2c(Nc3nc4c(s3)CCCC4)cccc2c1 | . | 21 | 35* | ? | 39
Cc1ccc(S(=O)(=O)Nc2ccc3c(c2)C(=O)N([C@@H](C)CO)C[C@@H](C)[C@H](CN(C)S(=O)(=O)c2ccccc2)O3)cc1 | . | . | . | . | 4
COc1ccc(NC(C)=O)cc1NC(=O)CSc1nnc(C2CCCCC2)n1N | -13 | 0 | 0 | -1 | -3
O=C(COC(=O)c1ccccc1F)NC1CCCC1 | -8 | -1 | 3 | 21 | 2
O=C(N[C@H]1CC[C@@H](CCNC(=O)C2CCC2)O[C@@H]1CO)c1ccccn1 | . | . | . | . | -3
COc1cccc(C(=O)Oc2ccc3ccc(O)cc3c2)c1 | . | 1 | . | 12 | .
O=C(O)c1ccc(/C=N/NC(=O)c2ccc(F)cc2)cc1 | 1 | 2 | -1 | -1 | .
S=C(Nc1ccccn1)c1ccccn1 | . | 17 | -3 | 38 | 5
Cc1ccc(NC(=O)COC(=O)c2c(C)nn(-c3ccccc3)c2C)cc1 | 2 | . | -1 | . | -3
COc1cc(C)ccc1OCC(=O)Nc1ccc2c(c1)OCO2 | 75 | . | 48* | . | 17
COC(=O)c1ccc(N2CCN(C)CC2)c(NC(=O)COc2ccccc2Cl)c1 | -5 | 7 | -3 | 12 | -5
CCCCNC(=O)CSc1nc2ccc(N3CCOCC3)cc2c(=O)n1Cc1ccc(OC)cc1 | 48 | . | 15 | . | 64*
O=C(COc1ccc(CO)cc1Cl)Nc1ccc(F)cc1 | 16 | 34 | 22 | 55* | 5
Cc1cc(N)n2ncc(-c3cccc(Br)c3)c2n1 | 66 | . | . | . | 66*
O=C(NCCCCNC(=O)c1ccc(F)cc1)c1ccc(F)cc1 | 1 | 2 | 0 | 4 | 1
CCOc1ccc(NC(=O)COc2ccc3c(c2)OCO3)cc1 | 9 | 4 | 6 | -14 | -1
CCOC(=O)/C(C#N)=C/c1c(N2CCN(c3ccccc3)CC2)nc2ccccn2c1=O | 5 | 56 | 13 | 93* | 21
O=[N+]([O-])c1nn(-c2ccc3c(c2)OCCO3)n(O)c1=NC1CCCC1 | . | 6 | 33* | 15 | 34
Cc1ccc(-c2nn(-c3ccccc3)cc2/C=N/NC(=O)c2ccc(Br)o2)cc1 | 56 | 1 | . | 14 | 64*
CC1(C)CC(=O)C2=C(C1)OC(N)=C(C#N)C2C#Cc1ccccc1 (centres undefined) | -3 | 22 | 4 | 78* | 10
COC(=O)Cc1ccc(NC(=O)c2ccc(Br)o2)cc1 | 48 | 12 | 9 | 9 | 57*
SMILES | MITF act | HSF1 inh | Wnt bcat act | HSF-1 act | esBAF inh
COc1ccc(NC(=O)Nc2cccc3c2O[C@H](CN(C)Cc2ccc(Oc4ccccc4)cc2)[C@@H](C)CN([C@@H](C)CO)C3=O)cc1 | . | . | . | . | -3
Brc1ccc(-c2csc(N/N=C/c3ccco3)n2)cc1 | 56 | . | 38* | . | ?
CCOC(=O)N1N=C(CC)CC1(O)C(F)(F)F (centres undefined) | -4 | -5 | 34* | -2 | .
C=CCN(CC=C)c1cnn(-c2nc3ccccc3[nH]2)c(=O)c1Cl | 58 | 28 | 27 | ? | -4
Cc1cc(C)c(S(=O)(=O)Nc2cccc(/C=C/C(=O)O)c2)c(C)c1 | 1 | 41 | 0 | 83* | .
O=S(=O)(NCc1ccccc1)c1ccc(Cl)cc1 | 4 | -1 | -3 | 5 | .
CCOC(=O)c1c(NC(=S)N2CCCCC2)sc2c1CCN(C(=O)OCC)C2 | . | 86 | 2 | 121* | .
